# Experimental data published in article PMC4336329 (PLoS ONE, 2015).
# About 2,200 (0.71%) of roughly 310,000 compounds showed an effect of 50% or more. The effect is printed as a negative number. Shown is part of a subset that was picked to be rich in strong results.
# Biological target: human ether-à-go-go-related gene (hERG) potassium channel (human, UniProt Q12809)
# Experiment: primary screen, population patch clamp on CHO cells stably expressing hERG; higher = less effect of the substance
# Chain of human ether-à-go-go-related gene (hERG) potassium channel (Q12809 whole entry, looked up): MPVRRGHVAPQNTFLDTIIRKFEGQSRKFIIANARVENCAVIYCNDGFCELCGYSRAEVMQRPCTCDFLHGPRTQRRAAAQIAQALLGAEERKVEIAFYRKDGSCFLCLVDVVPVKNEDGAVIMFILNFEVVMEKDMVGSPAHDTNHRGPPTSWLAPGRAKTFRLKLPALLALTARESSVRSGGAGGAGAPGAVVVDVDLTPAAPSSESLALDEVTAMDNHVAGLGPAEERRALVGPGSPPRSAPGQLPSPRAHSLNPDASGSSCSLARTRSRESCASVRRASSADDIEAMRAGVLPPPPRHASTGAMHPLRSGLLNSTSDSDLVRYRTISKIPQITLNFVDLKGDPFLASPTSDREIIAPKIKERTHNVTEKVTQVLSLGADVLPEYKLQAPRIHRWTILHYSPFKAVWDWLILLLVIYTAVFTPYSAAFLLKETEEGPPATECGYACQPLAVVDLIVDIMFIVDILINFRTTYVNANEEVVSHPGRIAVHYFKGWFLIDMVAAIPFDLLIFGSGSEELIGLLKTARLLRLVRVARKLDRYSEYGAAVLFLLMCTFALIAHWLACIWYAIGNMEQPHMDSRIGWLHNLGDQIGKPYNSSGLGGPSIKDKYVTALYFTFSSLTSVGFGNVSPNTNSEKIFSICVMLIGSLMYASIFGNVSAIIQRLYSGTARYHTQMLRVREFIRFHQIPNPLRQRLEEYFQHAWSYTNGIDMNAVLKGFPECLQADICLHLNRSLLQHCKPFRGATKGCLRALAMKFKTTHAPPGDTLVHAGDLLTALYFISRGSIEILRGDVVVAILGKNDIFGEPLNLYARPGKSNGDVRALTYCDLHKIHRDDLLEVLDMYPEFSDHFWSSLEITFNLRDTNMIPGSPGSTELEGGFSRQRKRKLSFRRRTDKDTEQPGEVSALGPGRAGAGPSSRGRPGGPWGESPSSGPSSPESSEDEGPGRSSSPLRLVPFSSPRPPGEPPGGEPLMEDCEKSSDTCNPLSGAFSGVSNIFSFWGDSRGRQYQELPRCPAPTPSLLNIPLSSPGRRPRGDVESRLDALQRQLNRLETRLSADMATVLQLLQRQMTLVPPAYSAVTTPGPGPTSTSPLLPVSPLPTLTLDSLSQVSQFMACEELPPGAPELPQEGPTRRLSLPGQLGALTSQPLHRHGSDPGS
row,Structure (SMILES),"hERG current change (%, negative = inhibition) at 1uM [%]"
1,Cc1ccc(S(=O)(=O)c2cc3c(=O)n4ccccc4nc3n(C3CCCCC3)c2=N)cc1,-0.427
2,CCOC(=O)N1CCN(C(=O)/C(=C/c2cccs2)NC(=O)c2cccs2)CC1,-6.55
3,COc1ccc(/C=N/N=C(/N)N[N+](=O)[O-])c(OC)c1,7.59
4,CCOc1ccc(NC(=O)CN2CCN(CC(=O)Nc3cc(OC)cc(OC)c3)CC2)cc1,-71.3
5,C=CCc1ccccc1OCC(O)CN1CCN(c2ccccc2F)CC1.Cl (stereo not drawn),-0.42
6,C[C@@H]1CC[C@@]2(O[C@@H](CCO)C[C@@H](O)[C@@H]2O)O1,20.7
7,COc1ccccc1N1CCN(C2CCCN(C(=O)CCC(=O)N(C)C)C2)CC1 (stereo not drawn),-3.24
8,O=C(NCC1CCN(Cc2ccccc2Cl)CC1)Nc1ccccc1F,-6.32
9,COc1cccc(NC(=O)C(Sc2nc3ccccc3c(=O)n2CC(C)C)c2ccccc2)c1 (stereo not drawn),6.46
10,Cc1ccc(S(=O)(=O)N2CCN(c3ccnc4cc(Cl)ccc34)CC2)cc1C,21.6
11,COc1ccc(CNC(=O)c2cc3c(=O)n4cccc(C)c4nc3n(CC3CCCO3)c2=N)cc1 (stereo not drawn),-83.8
12,O=C(c1cc(-c2ccc(O)cc2)on1)N1CCCc2ccccc21,8.9
13,CCOc1ccc(NS(=O)(=O)c2ccc(C(=O)NCC3(N(C)C)CCCCC3)cc2)cc1,6.85
14,NC(=O)CSc1nnc(Cc2csc(Nc3ccc(F)cc3)n2)n1Cc1ccccc1,11.5
15,Cl.N=c1ccn(Cc2ccccc2Cl)cc1,16.8
16,COc1ccc(CCNC2CC(=O)N(CCc3ccc(OC)c(OC)c3)C2=O)cc1 (stereo not drawn),7.42
17,Cn1cnnc1SCc1ccccc1Br,12.6
18,CCOc1ccccc1CN1CCN(Cc2[nH]c3ccccc3c2C)CC1CCO (stereo not drawn),-13
19,O=C(c1cc2cc([N+](=O)[O-])ccc2oc1=O)N1CCOCC1,7.86
20,COc1ccc(CN2C3CCCC2CC(NC(=O)/C=C/c2ccccc2)C3)cc1 (stereo not drawn),-84.2
21,CCOC(=O)C1(CCOc2ccccc2)CCN(Cc2cccc(OC)c2)CC1,-24.4

row,Structure (SMILES),"hERG current change (%, negative = inhibition) at 1uM [%]"
1,CCOC(=O)c1c(NC(=O)Cc2ccccc2)sc2c1CCN(C)C2.Cl,-19.2
2,COCCNc1nc(CSc2ccccc2)nc2sc(C)c(C)c12,11.8
3,CCn1ncc(NC(=S)NCCc2ccccc2)c1C(N)=O,2.4
4,Cc1cc2nn(-c3ccc(Cl)cc3)nc2cc1N,14
5,N#Cc1ccc(OCc2cccc(S(=O)(=O)N3CCOCC3)c2)cc1,-57.3
6,Cc1ccccc1CC1(CO)CCCN(C(=O)c2ccccc2Cl)C1 (stereo not drawn),-70.4
7,O=C(NCCN1CCN(C(=O)c2cccs2)CC1)C(=O)Nc1ccc(Br)cc1,-44.8
8,O=S(=O)(c1ccc(NC(=S)NCCc2ccccc2)cc1)N1CCOCC1,3.71
9,COc1ccc(N2CCc3c(C)nc4c(OC)cc(OC)cc4c32)cc1,-52.7
10,CCCn1c(N2CCN(Cc3ccc(Cl)cc3)CC2)nc2ccccc21.Cl,-4.77
11,COc1ccccc1C(=O)N/C(=C/c1ccccc1)C(=O)NC(CCSC)C(=O)O (stereo not drawn),12
12,O=C(c1cc2nc(-c3ccco3)cc(C(F)(F)F)n2n1)N1CCCc2ccccc21,16.9
13,Nc1c(C(=O)c2ccc(Cl)cc2)oc2ccccc12,18
14,Cc1oc(-c2ccccc2Cl)nc1CN1CCCN(C(=O)c2ccco2)CC1,-21.4
15,CCOC(=O)C1=CC[C@H]2c3c(c4ccccc4n3C)C[C@H]1N2C,15.5
16,O=C(N/C(=C\c1cccs1)C(=O)N1CCCCCC1)c1ccccc1,1.61
17,CC(C)Oc1ccc(Nc2ncnc3ccccc23)cc1.Cl,3.47
18,CC(=O)NC(=S)NNC(=O)CCc1ccccc1,6.91
19,CCOC(=O)C1(Cc2ccc(Cl)cc2)CCN(Cc2cn(CC)nc2C)CC1,-28.5
20,Cc1ccccc1NCc1ccc(O)c2ncccc12,8.46
21,COc1ccc(C2c3ccc4ccccc4c3Oc3ncn(CCO)c(=N)c32)cc1OC (stereo not drawn),-13.9

row,Structure (SMILES),"hERG current change (%, negative = inhibition) at 1uM [%]"
1,COc1ccc(NC(=O)CN2CCN(CC(=O)Nc3ccc4c(c3)OCO4)CC2)cc1,-85.9
2,COc1ccc(/C=N/NC(=O)c2cccnc2)cc1CN1CCN(c2ccc(F)cc2)CC1,-0.578
3,O=C(NCCN1CCN(S(=O)(=O)c2ccc([N+](=O)[O-])cc2)CC1)C(=O)Nc1ccccc1,2.87
4,CCOc1ccc(-n2c(-c3ccc(Br)cc3)c[n+]3c2CCCCC3)cc1.[Br-],-46.5
5,Cc1cc(C)cc(N2CC(O)Cn3c2nc2c3c(=O)[nH]c(=O)n2C)c1 (stereo not drawn),9.84
6,CC(=O)NC(c1ccco1)c1ccc2cccnc2c1O (stereo not drawn),-3.48
7,CC(=O)c1cc(C#N)c(SCc2ccc([N+](=O)[O-])cc2)nc1C,10.4
8,CCOC(=O)N1CCN(CC(=O)Nc2ccc(F)cc2)CC1,-73
9,Cn1c(=O)c2c(ncn2CC(=O)N2CCN(c3ccccc3)CC2)n(C)c1=O,8.13
10,CC(=O)c1ccc2c(c1)OCCOCCOc1ccccc1OCCOCCO2,-82.5
11,CN(C)C(=S)NC(=O)C12CC3(C)CC(C)(CC(C)(C3)C1)C2,12.9
12,O=C(NC1CCCN(Cc2ccc(Cl)cc2)C1)c1cccc(F)c1 (stereo not drawn),-18.6
13,COc1cc(NC(c2ccccc2)c2ccccc2)cc(OC)c1OC,5.7
14,Cc1ccc(-c2nn3nnnc3c3ccccc23)cc1,12.9
15,O=C1CC2(CCN(C(=O)c3ccc(Br)cc3)CC2)Oc2ccccc21,-30.8
16,O=C(Cn1nc(-c2ccccc2)ccc1=O)Nc1ccc(-n2cnnn2)cc1,9.23
17,Cc1[nH]n(-c2ccc([N+](=O)[O-])cc2)c(=O)c1C=NCCN1CCN(C(=O)c2ccccc2)CC1,-77
18,NC(=NCCc1ccc(Cl)cc1)NS(=O)(=O)c1ccccc1,9.74
19,COc1ccccc1C(=O)NNC(=O)c1ccccc1,9.59
20,C=CCn1c(SCC(=O)N2CCN(c3ccc(F)cc3)CC2)nnc1-c1cccs1,-52.4
21,Cc1cc(NC(=O)Cc2ccccc2C)no1,10.2

row,Structure (SMILES),"hERG current change (%, negative = inhibition) at 1uM [%]"
1,O=C(Nc1ccc(C(=O)O)cc1)/C(=C\c1ccc2c(c1)OCO2)NC(=O)c1ccco1,19.4
2,C/C=C(\C)C(=O)OC1c2c(ccc3ccc(=O)oc23)OC(C)(C)C1OC(C)=O (stereo not drawn),-54.7
3,CCN(Cc1ccc(O)cc1)CC1CCCN(CCc2cccc(F)c2)C1 (stereo not drawn),-8.8
4,O=C(CCN1CCN(CC(=O)Nc2ccccc2F)CC1)Nc1ccccc1F,-38.4
5,COc1ccc(-c2cc(C(=O)N3CCN(c4ccccc4F)CC3)c3ccccc3n2)c(OC)c1,4.75
6,COc1ccc(CCNC(=O)c2cc3c(=O)n4ccccc4nc3n(CCN3CCOCC3)c2=N)cc1,-82
7,COc1ccc(OCC(=O)N2CCC(n3nccc3NC(=O)C3CC3)CC2)cc1,-1.98
8,O=C(CC(=O)N/N=C/c1ccccc1)NCc1ccccc1,8.85
9,CC/C(=N\NC(=O)c1ccc(N2CCCC2=O)cc1)c1ccccc1,10.8
10,O=C(Nc1cnn(Cc2ccc(Cl)cc2)c1)C1CCCC1,-7.77
11,CC(C)Oc1ccc(C(=O)NC2CCN(Cc3ccccc3)CC2)cc1,-21
12,O=C(NCC1CCN(C(=O)c2cccc([N+](=O)[O-])c2)CC1)c1cccc([N+](=O)[O-])c1,-5.98
13,COc1ccc(C(=O)NCc2ccc3c(c2)OCO3)c(OC)c1,13.6
14,Cc1cccn2c(=O)c3cc(C#N)c(=NC(=O)c4cccs4)n(CCCOC(C)C)c3nc12,-26.1
15,COCCCNCCCCOc1ccc(Br)cc1Cl.O=C(O)C(=O)O,-61.5
16,Cc1nc2ccccc2c(=O)n1Cc1ccc([N+](=O)[O-])cc1,-64.8
17,COc1ccccc1CCCNC(=O)C1CCC(=O)N(CCc2ccc(Cl)cc2)C1 (stereo not drawn),-3.88
18,CCOc1cccc(C(=O)Nc2ccc3[nH]ncc3c2)c1,21.7
